Screens deposited in PubChem BioAssay by National Center for Advancing Translational Sciences (NCATS).
BAZ2B block: blocks human BAZ2B. AlphaScreen BAZ2B-H3K14Ac peptide displacement. AID 504333. Potency, µM (doses to about 114 µM), for the others: at the top dose activity change, negative = inhibition, actives largely listed as inhibitors. hit rate 4.4% among 360,000; also: % is scaled to controls: 0 for no effect and ±100 for the full control effect; nearly all actives have a fitted effect of over 60% in size
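BAZ2B 50 nM plus b-H3(5-23)K14Ac 50 nM, PBS pH 7.4/0.01% Tween-20, 30 min RT; compound added (max 110 uM), 30 min RT; streptavidin donor/Ni-chelate acceptor beads 10 ug/mL final, 20 min dark; AlphaScreen read.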
HP1b binding inh: blocks HP1-beta chromodomain binding to methylated histone tails. P83916. AlphaScreen HP1-beta / biotin-H3K9me3 peptide binding. Potency, µM (doses to about 114 µM), inactives show at the highest dose activity change, negative = inhibition, usual class: inhibitors. hit rate 0.56% among 390,000; also: nearly all actives have a fitted effect of over 70% in size
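Compound inhibition of the preformed complex between 50 nM HP1-beta and 50 nM biotinylated H3K9me3 peptide was read by AlphaScreen. Buffer was PBS pH 7.4 with 0.01% Tween-20. Incubations ran 30 min at room temperature, with 10 ug/mL donor/acceptor beads.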
Sfp inh: Sfp phosphopantetheinyl transferase inhibition. Biochemical Sfp PPTase activity, qHTS. Potency, µM, inactives show largest response in the series, negative = inhibition, actives largely listed as inhibitors. hit rate 3.5% among 310,000. AID 1490;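 also: the enzyme is Sfp with the accession as filed and its product quenches rhodamine fluorescence; 0% = enzyme reaction without inhibitor and -100% = no enzyme wells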
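Buffer: 50 mM Hepes-Na pH 7.6, 10 mM MgCl2, 0.01% Nonidet P-40, 0.01% BSA. Enzyme 15 nM, pre-exposed to compound 15 min; substrates then added and fluorescence change tracked over 30 min.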
G9a inh: G9a (human) methyltransferase inhibition. Q96KQ7. G9a H3K9 monomethylation, AlphaScreen, 2 h. Potency, µM (highest dose often 102 µM), for inactives: top-dose activity, negative = inhibition, hits mostly inhibitors. hit rate 8.8% among 350,000; also: % is scaled to controls: 0 for no effect and ±100 for the full control effect; nearly all actives have a fitted effect of over 75% in size
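AlphaScreen detection with an anti-monomethyl H3K9 antibody quantified product after a 2 h room-temperature reaction containing 500 nM biotinylated H3K9 peptide, 20 µM SAM and 20 nM enzyme, which had been preincubated 15 min with compound.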
L3MBTL1 block: blocks human L3MBTL1. Q9Y468. AlphaScreen L3MBTL1–H3K9me1 peptide binding. Potency, µM (series often up to 57.1 µM), without a hit: at the top dose activity, negative = inhibition, usual class: inhibitors. hit rate 0.66% among 230,000. AID 485360; also: % is scaled to controls: 0 for no effect and ±100 for the full control effect; nearly all actives have a fitted effect of over 60% in size
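First, the protein-peptide complex forms for 30 min at room temperature (L3MBTL1 50 nM, biotinylated H3K9me1 peptide 75 nM). Next, compounds are pin-transferred and incubated 30 min. Finally, AlphaScreen beads are added and read after 30 min.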
JMJD2A Tudor inh: JMJD2A Tudor domain (human) inhibition | AlphaScreen JMJD2A-Tudor / H3K4me3 peptide binding | Potency, µM (doses to about 114 µM), for inactives: top-dose activity change, negative = inhibition, most hits filed as inhibitors | hit rate 4.4% among 390,000 | AID 504339; also: % is scaled to controls: 0 for no effect and ±100 for the full control effect; nearly all actives have a fitted effect of over 50% in size
Starred values were filed as active, the others as inactive; ? = inconclusive; . = no result given; ! = a repeat was not active; [ ] = dose if it differs, or a comment. Compounds with a hit are over-represented: about 12% of the library has one in this group of screens. Calls follow the shape of the dose curve; as a rule, active = well fitted curve in the direction sought with a large enough effect; inconclusive = small, poorly fitted or top-dose-only effect, or another doubt; inactive = no such curve, though single readings can be large; an effect the other way counts as inactive or inconclusive. Potency is read from the fitted curve at half-maximal effect.

SMILES | BAZ2B block | HP1b binding inh | Sfp inh | G9a inh | L3MBTL1 block | JMJD2A Tudor inh
Cc1cc(NC(=O)C2CC(=O)N(c3cccc(Cl)c3)C2)no1 (stereo unspecified) | -1% | 39% | 16% | -2%[59 µM] | . | -2%
COCCn1c(SCc2cc(=O)n3ccsc3n2)nnc1-c1ccncc1 | -16% | 6% | -1% | 2%[59 µM] | . | 40µM*
CCOc1ccc(/C=N/NC(=O)CN2CCCCCCC2)cc1 | 50µM* | ? | -27% | 7.9µM* | . | 20µM*
O=C(NCCN1CCCC1)c1ccc(Cn2c(=S)[nH]c3cc4c(cc3c2=O)OCO4)cc1 | -34% | 20% | -1% | ? | -8% | 40µM*
CC1CCCC(N2CCN(S(=O)(=O)c3ccccc3)CC2)C1 (stereo unspecified) | ? | ? | ? | 18µM* | . | 4µM*
COc1ccc(C(=O)NNC(=S)NC(=O)c2cccnc2)cc1 | 9% | 18% | -13% | 13µM* | 3% | -6%
COc1ccc(-c2cc(C(F)(F)F)nc(SCC(=O)N(C)Cc3ccccc3)n2)cc1 | 10% | 57% | . | 76%[59 µM] | . | 4%
CCN(CC)S(=O)(=O)c1ccc(N2CCCC2)c(NC(=O)C2=COCCO2)c1 | -2% | 24% | . | 50µM* | 11% | -6%
CCN(CC)CCCN(C(=O)c1ccccc1C)c1nc(-c2ccc(OC)cc2)cs1 | 50µM* | -10% | ? | -36%[0.501 µM] | 6%[2.29 µM] | 45µM*
COc1cccc(NC(=O)/C=C\c2ccc(Cl)cc2)c1 | . | . | 4% | . | . | .
COc1cc(C2Nc3cccc4cccc(c34)N2)ccc1OC(C)=O | ? | -37% | -30% | 14µM* | ? | 56µM*
CCCn1c(SCC(=O)N2CCN(C(C)=O)CC2)nc2sc3c(c2c1=O)CCC3 | -15% | 28% | 7% | 71µM* | . | -32%
CCOc1ccc(NC(=O)N(Cc2ccc(CC)cc2)Cc2cn[nH]c2-c2ccc(OC)cc2)cc1 | -14% | 38% | . | -44%[59 µM] | . | -17%
CCC1Nc2ncnc(N3CCOCC3)c2N(Cc2ccc(Cl)cc2)C1=O (stereo unspecified) | . | 50% | . | . | 2% | -12%
O/N=C\c1cccn1-c1ccc(Br)cc1 | ? | -33% | ? | ? | . | 79µM*
CC(C)C(=O)Nc1nnc2n1CCS2 | 2% | 3%[57 µM] | . | ? | . | 32µM*
CCc1cccc(C)c1NC(=O)CSc1n[nH]c(-c2ccccc2)n1 | 5% | 18%[57 µM] | . | 6%[59 µM] | . | -12%
COc1ccc(NC(=O)c2sc3nc(C)c(C(=O)Nc4ccc(C)cc4C)c(-c4ccc(C)o4)c3c2N)cc1 | -12% | 26% | . | ? | . | -7%
Cc1cccc2cc(CN(CC3CCCO3)C(=O)c3ccco3)c(=O)[nH]c12 (stereo unspecified) | -29% | 36% | -5% | 50µM* | 0% | -6%
CCC1(c2ccc(F)cc2)NC(=O)N(CC(=O)N2CCN(C(=O)c3ccco3)CC2)C1=O (stereo unspecified) | . | 15% | . | . | 5% | -13%
Nc1ccc(SC(F)(F)F)cc1 | 5% | 29% | -4% | 50µM* | 5% | 1%
Nc1nc(SCC(=O)Nc2ccc([N+](=O)[O-])cc2)[nH]c(=O)c1NC(=O)c1ccc(Br)cc1 | -4% | 19% | -7% | -2% | . | -6%
COc1cccc(/C=N/NC(=O)c2cnccn2)c1O | 79µM* | 51% | 26% | 6% | ? | -17%[11.4 µM]
NC(=O)c1sc2nc(N3CCCCC3)c3c(c2c1N)CCCC3 | ? | 29% | ? | 35µM* | -4% | -13%
CC1CCCN(C(=O)COC(=O)c2cc(Br)ccc2O)C1 (stereo unspecified) | . | 53% | . | . | 3% | 5%
SMILES | BAZ2B block | HP1b binding inh | Sfp inh | G9a inh | L3MBTL1 block | JMJD2A Tudor inh
CC12CC(NC(=O)N1c1cccc(C(=O)N3CCCCC3)c1)c1ccccc1O2 (stereo unspecified) | -11% | 31% | 20% | 25% | . | 0%
CCN(CC)S(=O)(=O)c1ccc(N2CCCC2)c(NC(=O)Cc2c(F)cccc2Cl)c1 | ? | 39% | 21% | . | . | -6%
O=C(CCCN1C(=O)/C(=C\c2ccccc2)SC1=S)N1CCOCC1 | . | ? | . | . | -7% | ?
COc1ccc(-n2c(=O)c(CCc3ccccc3)nc3cnc(N4CCN(C)CC4)nc32)cc1 | . | . | -2% | 8%[0.501 µM] | . | .
Cc1nn(-c2ccc(N3CCOCC3)nn2)c(C)c1CCC(=O)NCc1ccc(OC(C)C)cc1 | -19% | 32% | . | 10%[59 µM] | . | 4%
CCN(CC)C(=O)c1sc2[nH]c(=S)n(-c3ccccc3)c(=O)c2c1C | ? | 25% | 79µM* | -45%[0.501 µM] | -6% | ?
COc1ccc(CNC(=O)CCS(=O)(=O)c2cc(Br)cc3c2N(C(C)=O)C(C)C3)cc1 (stereo unspecified) | -28% | -3% | . | -25%[59 µM] | . | -9%
Cc1ccc(COC(=O)c2[nH]c3c(c2C)C(=O)CC(c2ccc(Cl)cc2)C3)cc1 (stereo unspecified) | -2% | 21% | . | -2%[59 µM] | . | 1%
Cc1cc(Br)ccc1NC(=O)CN(C)Cc1cccs1 | 43% | 103% | -1% | 122% | . | 38%
CCC1=[N+](CC(=O)c2ccc(C)cc2)CCn2cccc21 | ? | -4% | 7% | ? | -7% | -32%
Cc1ccc(NC(=O)C2=C(c3ccccc3)S(=O)(=O)CCS2(=O)=O)cc1 | -2% | -22%[57 µM] | 16µM* | 40µM* | -11% | ?
CN(C)c1ccc(C(C(=O)NCC2CCCO2)N(C(=O)c2snc(C(N)=O)c2N)c2ccccc2)cc1 (stereo unspecified) | -1% | 28% | 2% | -10% | . | -6%
CC[n+]1c(/C=C/N(C)c2ccccc2)oc2ccc(F)cc21 | -32% | -3% | 50µM* | 8.9µM* | -16% | 79µM*
Cc1cccc(NC(=O)c2c(NC(=O)c3cccs3)sc3c2CCC(C)C3)c1 (stereo unspecified) | 29% | 64% | . | 70%[59 µM] | . | 13%
Cc1ccc(C(=O)Nc2nnc(CC(=O)N/N=C/c3ccc(O)c(O)c3)s2)cc1 | 79µM* | -24% | -13% | -31%[2.33 µM] | . | ?
N#CCSC1=Nc2ccccc2C2=NC(CCC(=O)N3CCN(c4ccccc4)CC3)C(=O)N12 (stereo unspecified) | ? | 28% | ? | 45µM* | . | -22%
O=Cc1ccc(OC(=O)C2CC(=O)N(c3ccc(F)cc3)C2)cc1 (stereo unspecified) | 4% | 39% | 6% | 50µM* | . | -7%
CC(=O)c1cccc(N=Cc2c(O)ccc3ccccc23)c1 | ? | -10% | 11% | 1.6µM* | -8% | 71µM*
Cc1ccc(C2=N/C(=C\c3cccc(F)c3)C(=O)O2)cc1 | -2% | 19% | 5% | . | -3% | -7%
Clc1cccc(Cl)c1/C=N\Nc1nccs1 | -21% | 10% | -1% | -47%[12.7 µM] | -6% | -28%
Cc1cc2cc(C)c3nnc(SCC(=O)N4CCN(C(=O)c5ccco5)CC4)n3c2cc1C | . | 17% | . | . | . | -11%
